Screening results as filed in PubChem.
MBD2 DNA inh – MBD2-methylated oligo binding inhibition. Q9UBB5. TR-FRET, MBD2 binding to methylated oligonucleotide. inhibition, % at 4.4 µM. hit rate 0.31% among 370,000; in the data active means inhibition above about 13%
Target sequence (Q9UBB5 whole entry, looked up): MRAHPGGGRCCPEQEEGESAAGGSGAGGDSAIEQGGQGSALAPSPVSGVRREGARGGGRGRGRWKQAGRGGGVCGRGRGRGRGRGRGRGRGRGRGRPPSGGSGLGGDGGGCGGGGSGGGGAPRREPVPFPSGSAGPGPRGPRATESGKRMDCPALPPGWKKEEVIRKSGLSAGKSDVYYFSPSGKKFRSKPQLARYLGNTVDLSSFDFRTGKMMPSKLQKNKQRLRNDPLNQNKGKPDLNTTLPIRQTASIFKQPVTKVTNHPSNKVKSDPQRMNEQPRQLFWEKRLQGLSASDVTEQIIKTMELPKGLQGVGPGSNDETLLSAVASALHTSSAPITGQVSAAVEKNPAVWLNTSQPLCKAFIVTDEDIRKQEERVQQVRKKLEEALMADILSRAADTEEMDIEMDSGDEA
PLC-gamma1 inh – inhibitors of human phospholipase C gamma1. P19174. purified PLC-gamma1, fluorogenic substrate, fluorescence. inhibition, % at 12.2 µM. hit rate 0.84% among 370,000. AID 720700; in the data active means inhibition above about 9.5%
UHRF1 MBD2 ctr – blocks human UHRF1 binding to methylated DNA; UHRF1 binding to methylated oligo, TR-FRET; hit rate 0.75% among 370,000; inhibition, % at 4.4 µM; Q96T88; AID 687016; in the data active means inhibition above about 21%;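 further: UHRF1 SRA domain binding a hemimethylated CpG hairpin DNA probe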
LEDGF integ inh – blocks HIV-1 LEDGF/p75-dependent DNA integration | inhibition, % at 3.7 µM | TR-FRET IN-LEDGF/p75 DNA integration, Eu/Cy5 | hit rate 0.64% among 370,000;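 active means inhibition above the screen-wide mean plus 3 SD, cut at about 13% in these data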;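 further: signal is the Cy5 over europium emission ratio at 671 and 618 nm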
PLC-beta3 inh – blocks human PLC-beta3 enzyme activity | Purified PLC-beta3, fluorogenic substrate, fluorescence | inhibition, % at 12.2 µM | hit rate 0.18% among 370,000
PLCg1 ctr – inhibits human PLC-gamma1 in PLC-beta3 counter-screen | shares compounds with PLC-gamma1 inh | purified PLC-gamma1, fluorogenic substrate, fluorescence | inhibition, % at 12.3 µM | hit rate 3.1% among 3,300 | AID 743258; in the data active means inhibition above about 9.5%
PLCbeta3 conf – confirmation of human PLC-beta3 inhibitors; shares compounds with PLC-gamma1 inh; purified PLC-beta3, fluorogenic substrate fluorescence; inhibition, % at 12.3 µM; hit rate 1% among 3,300; AID 743261
IN multimer act – counter-screen for LEDGF/p75 integration inhibitors: HIV-1 integrase multimerization activators | TR-FRET HIV-1 integrase multimerization, biochemical | activation, % at 7.7 µM | hit rate 17% among 2,000 | shares compounds with LEDGF integ inh | AID 1053131; in the data active means activation above about 8.9%
TR-FRET interf – counter-screen for LEDGF/p75 integration inhibitors: TR-FRET optical interference; shares compounds with LEDGF integ inh; TR-FRET optical interference counterscreen, HIV-1 IN multimerization; inhibition, % at 7.7 µM; 2,000 tested, under 10 active; AID 1053135;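 active means inhibition above the mean over all tested compounds plus 3 SD, which no compound reached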
LEDGF integ conf – LEDGF/p75-dependent HIV-1 integration inhibition, confirmation | shares compounds with LEDGF integ inh | TR-FRET LEDGF/p75-dependent HIV-1 integration, biochemical | inhibition, % at 3.7 µM | hit rate 36% among 2,000 | AID 1053136; in the data active means inhibition above about 14%
Of the large screens only hits and unclear results are named; the others gave an inactive call (follow-up assays come after a bar, where shown). Sampled rows, rich in hits. Any-hit rate of the full collection: about 2.3%. Unless noted, no stated cut-off is given here; in the data, active means inhibition above about 11%; inactive means the rest.

CCOC(=O)[C@]12Cc3ccc4ccccc4c3[C@H]1N(Cc1ccccc1)C(=O)c1ccccc12	PLC-gamma1 inh 10.6 | PLCg1 ctr inactive | PLCbeta3 conf inactive
CC(=O)NCC1=C(c2ccc(S(C)(=O)=O)cc2)C[C@@H]2CC[C@H]1N2CCOc1ccccc1	none
COC(=O)C1=C(c2ccc(OC(F)(F)F)cc2)C[C@@H]2CC[C@H]1N2C(=O)N1CCC(C)CC1	none
CCCCC(=O)N/N=C/c1c(O)n(C2CC2)c(=S)[nH]c1=O	PLC-gamma1 inh 10.4 | PLCg1 ctr inactive | PLCbeta3 conf inactive
O=C(NC1CN2CCC1CC2)c1cc(-c2ccc(Cl)cc2)nc2ccccc12 (configuration not stated)	none
Cc1cccc(C)c1OP(N)(=O)Oc1c(C)cccc1C	PLC-gamma1 inh 9.6 | PLCg1 ctr inactive | PLCbeta3 conf inactive
Cn1cnc([N+](=O)[O-])c1Sc1ccc([N+](=O)[O-])cc1	PLC-beta3 inh 11.0 | PLCg1 ctr inactive | PLCbeta3 conf inactive
CCN1CCC2(CC1)NC(CO)(CO)CO2	PLC-gamma1 inh 10.6 | PLCg1 ctr inactive | PLCbeta3 conf inactive
COc1ccccc1-n1c(-c2ccc(C)cc2)nc2ccccc2c1=O	none
Cc1ccc(OC(=O)N(C)C[C@@H]2OCc3ccccc3-c3c(n(C)c4ccccc34)C(=O)N([C@H](C)CO)C[C@H]2C)cc1	none
C[C@H]1CNCCN1c1ccc(N2CC[C@H](O)C2)c(C#N)c1	none
O=C(NCCN1CCC2(CC1)C(=O)NCN2c1ccccc1)c1cccc(F)c1	none
CSc1ccc(C(=O)C(C)(C)N2CCOCC2)cc1	PLC-gamma1 inh 10.5 | PLCg1 ctr inactive | PLCbeta3 conf inactive
Clc1cccc(N2Cc3cc(N4CCOCC4)ccc3-n3nncc3C2)c1	none
C=CCn1c(O)c(C(CC)=NCCc2ccccc2)c(=O)[nH]c1=O	none
Cc1cc(N2CCNC[C@H]2C)ccc1N1CCN[C@H](C)C1	none
Cc1ccc2nc(-c3ccc(CN4CCC(n5c(=O)[nH]c6cc(Cl)ccc65)CC4)cc3)c(-c3ccccc3)nc2c1	none
C=C1[C@H]2CC[C@H]3[C@]4(C)C[C@H](O[C@@H]5OC(CO)[C@@H](OSOOO)[C@H](OS(=O)(=O)O)[C@H]5OC(=O)CC(C)C)C[C@@H](C(=O)O)[C@H]4CC[C@]3(C2)[C@H]1O (some centres not stated)	LEDGF integ inh 14.3, PLC-beta3 inh 11.9 | PLCg1 ctr inactive | PLCbeta3 conf inactive | IN multimer act inactive | TR-FRET interf inactive | LEDGF integ conf 14.9
COc1ccccc1N	none
O=C(NCCN1CCC2(CC1)C(=O)NCN2c1ccccc1)c1cccnc1Cl	none
Cc1ccc(C2SCC(=O)Nc3c2c(=O)[nH]n3C2CCOC(C)(C)C2)cc1 (configuration not stated)	none
CC(CN1CCOCC1)C(C#N)(c1ccccc1)c1ccccc1 (configuration not stated)	none
COC(=O)C1=C(c2cccc(OCc3ccccc3)c2)C[C@@H]2CC[C@H]1N2C(=O)NC1CCN(Cc2ccccc2)CC1	PLC-gamma1 inh 11.8 | PLCg1 ctr inactive | PLCbeta3 conf inactive
O=C(NC1CN2CCC1CC2)c1ccc(Cl)cc1 (configuration not stated)	none
O=C1CN=C(c2ccccc2)c2ccccc2N1Cc1ccc(C(F)(F)F)cc1	none
N#Cc1ccc2nc(-c3ccc(CN4CCC(n5nnc6ccccc65)CC4)cc3)c(-c3ccccc3)nc2c1	none
Cc1ccc2cc3cc(C(=O)N4CCC5(CC4)OCCO5)oc3nc2c1	none
CCSC1=NN1c1cc(C)nc(N)n1	none
Cc1cc(C)n2nc(SC(C)C(=O)N3CCC4(CC3)OCCO4)nc2n1 (configuration not stated)	PLC-gamma1 inh 11.8 | PLCg1 ctr inactive | PLCbeta3 conf inactive
Cc1oc(-c2ccccc2Cl)nc1CN1C(=O)CN=C(c2ccccc2)c2ccccc21	PLC-gamma1 inh 9.6, PLC-beta3 inh 11.3 | PLCg1 ctr inactive | PLCbeta3 conf inactive
CCC(=NCC1CCCO1)c1c(O)n(Cc2ccccc2)c(=O)[nH]c1=O (configuration not stated)	PLC-beta3 inh 19.7 | PLCg1 ctr inactive | PLCbeta3 conf 14.7
O=C(COc1ccccc1)N1CCN(Cc2c[nH]c3ccccc23)CC1	PLC-gamma1 inh 10.8 | PLCg1 ctr inactive | PLCbeta3 conf inactive
CC(=NCCCN1CCOCC1)c1c(O)[nH]c(=O)[nH]c1=O	PLC-gamma1 inh 15.1 | PLCg1 ctr inactive | PLCbeta3 conf inactive
COC(=O)C1C(c2ccc(Cl)cc2)CC2CCC1N2C (configuration not stated)	none
CN(C)CP(=O)(O)CN(C)C=O	PLC-beta3 inh 12.4 | PLCg1 ctr inactive | PLCbeta3 conf inactive
CCCCn1c(O)c(C(CC)=NCCc2ccccc2)c(=O)[nH]c1=O	PLC-gamma1 inh 9.9 | PLCg1 ctr inactive | PLCbeta3 conf inactive
CCOC(=O)C1=C(C(=O)OCC)C2(c3ccccc3)c3ccccc3C1(C)N2C (configuration not stated)	none
COC(=O)c1c(C)n(Cc2ccc3c(c2)OCO3)c2ccc(O)cc12	PLC-gamma1 inh 11.5 | PLCg1 ctr inactive | PLCbeta3 conf inactive
COc1ccccc1-n1c(CNCC2CCCO2)nc2ccccc2c1=O (configuration not stated)	PLC-gamma1 inh 12.8, PLC-beta3 inh 11.2 | PLCg1 ctr 9.6 | PLCbeta3 conf inactive
CN1CCN(CCC(C#N)(c2ccccc2)c2ccccc2)CC1	PLC-gamma1 inh 10.8, PLC-beta3 inh 12.1 | PLCg1 ctr inactive | PLCbeta3 conf inactive
CC1(C)CC(n2[nH]c(=O)c3c2NC(=O)CSC3c2ccccc2)CCO1 (configuration not stated)	PLC-gamma1 inh 16.6 | PLCg1 ctr inactive | PLCbeta3 conf inactive
COC(=O)C1=C(c2ccc(OC(F)(F)F)cc2)C[C@@H]2CC[C@H]1N2C(=O)N1CCCC1	PLC-gamma1 inh 11.8 | PLCg1 ctr inactive | PLCbeta3 conf inactive
Cc1cc(Cl)nc(N)n1	PLC-gamma1 inh 12.6 | PLCg1 ctr inactive | PLCbeta3 conf inactive
